Compound activity as filed in PubChem.
Shn3 inh set2: reduces Shn3 3'UTR luciferase signal in osteoblasts. Clone20 osteoblast Shn3 3'UTR firefly luciferase, 24 h. inhibition, % at 12.5 µM. actives 0.52% (n = 360,000);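 active = mean inhibition of at least 75% with every replicate also reaching 75%; inconclusive = mean inhibition at least 75% but some replicate below; inactive = mean inhibition below 75%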;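 also: 0% = median of neutral control wells and 100% = pilot-screen positive control compound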
697 NFkB inh: lowers PMA/ionomycin-induced NF-kB signal in 697 B cells; 697 B-cell NF-kB luciferase reporter, 16 h; actives 0.33% (n = 330,000); AID 435022; inhibition, % at 4 µM; in the data active = inhibition above about 35%
H9c2 TAG inh: inhibitors of triacylglycerol accumulation; H9c2 cells, Nile Red lipid (TAG) fluorescence; cells loaded with 200 µM oleic acid; inhibition, % at 12.5 µM; actives 0.66% (n = 230,000); AID 651582;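 active = pattern-corrected inhibition of lipid staining of at least 50% with the nuclear-stain viability signal not falling by more than 50%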;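 also: 0% = DMSO wells and 100% = triacsin C control wells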
aSyn 5UTR inh: 5' untranslated region of α-synuclein, MLPCN primary screen | actives 0.82% (n = 300,000) | AID 1813 | alpha-synuclein 5'UTR reporter, inhibitor activity | inhibition, % (tested at 7.5 µM); in the data active = inhibition above about 60%; inconclusive = no clear call, values can overlap the other calls;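 also: H4 neuroglioblastoma cells stably carrying SNCA 5'UTR luciferase fusion; 0% = DMSO wells and 100% = positive control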
Jurkat NFkB inh: inhibitors of the PMA/ionomycin-induced NF-kB reporter in Jurkat cells. PMA/ionomycin-induced NF-kB luciferase reporter, luminescence. inhibition, % at 4 µM. actives 0.53% (n = 330,000); in the data active = inhibition above about 50%
Gli-Sufu block: blocks Gli-Sufu signaling in a luciferase reporter | actives 0.74% (n = 340,000) | AID 588413 | inhibition, % at 5 µM | Sufu-KO-LIGHT fibroblasts, Gli luciferase reporter luminescence;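 active = inhibition above about 55%, limit read from the data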;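 also: 0% = DMSO-treated cells and 100% = wells with medium but no cells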
Gli antag conf: confirmation of Gli-SUFU pathway antagonists; actives 40% (n = 2,500); shares compounds with Gli-Sufu block; Sufu-KO-LIGHT cells, Gli luciferase reporter, luminescence; inhibition, % at 5 µM;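 active = mean inhibition at 5 µM reaching about 45%, limit read from the data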;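 also: plate controls were DMSO-treated cells for no effect and wells lacking cells for full effect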
Gli cytotox: cytotoxicity counter-screen for Gli-SUFU antagonists; shares compounds with Gli-Sufu block; Sufu-KO-LIGHT cells cytotoxicity, ATP luminescence; cytotoxicity, % at 5 µM; actives 32% (n = 2,500); AID 651994;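 active = mean cytotoxicity at 5 µM above about 25%, limit read from the data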;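 also: cells exposed to compound overnight for roughly 16 to 18 hours; plate controls were DMSO wells with cells for no effect and medium without cells for full effect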
Wnt3a counter: Wnt3a reporter inhibition counter-screen; shares compounds with Gli-Sufu block; Wnt-LIGHT cells, Wnt3a-driven luciferase reporter, luminescence; inhibition, % at 6.25 µM; actives 20% (n = 2,500);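 active = mean inhibition above about 25%, limit read from the data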
* marks the source's active call; other numbers are inactive results; ? = inconclusive; / = not tested or not shown. This is a sample that favours compounds with a hit; in the whole collection about 2.3% have one here.

SMILES | Shn3 inh set2 | 697 NFkB inh | H9c2 TAG inh | aSyn 5UTR inh | Jurkat NFkB inh | Gli-Sufu block | Gli antag conf | Gli cytotox | Wnt3a counter
CCCC1=Nc2cc(C(=O)NCCCOC(C)C)ccc2Sc2ccccc21 | 34.1 | -89.8 | 40.1 | 11.2 | 45.8 | -3.3 | / | / | /
Cc1cc(C)c2c(CN3CCCCC3)cc(=O)oc2c1 | -1.8 | -5.1 | / | -8.3 | -16.8 | -2.2 | / | / | /
CC(C)(C)n1ncc2c(=O)n(Cc3cccc(Cn4cnc5c(cnn5C(C)(C)C)c4=O)c3F)cnc21 | 89.4* | -0.6 | -34.3 | / | -2.4 | 77.0* | 78.1* | 37.7* | 17.8
CN(C)c1ccc(C(=O)N2CCNC(=O)C2CC(=O)Nc2ccc(F)cc2)cc1 (stereo not drawn) | 7.3 | 3.9 | -8.3 | -5.2 | 13.2 | 95.3* | 16.6 | 3.0 | -6.1
O=C(O)COc1ccccc1C(Nc1cccnc1)c1cc(Cl)c2cccnc2c1O (stereo not drawn) | 5.6 | 16.3 | / | 5.6 | 9.4 | -5.9 | / | / | /
O=c1[nH]c(C2CCN(S(=O)(=O)c3ccc(C(F)(F)F)cc3)CC2)nc2c1nnn2Cc1cccc(F)c1 | -1.3 | -22.5 | / | 14.9 | 5.7 | 56.2* | 18.8 | 25.1* | -56.6
Cc1occc1C(=O)NN=C1C2CC3CC(C2)CC1C3 | -1.4 | 14.1 | -10.6 | -140.9 | 2.1 | 3.1 | / | / | /
COc1ccc2c(c1)C(C)=CC(C)(C)N2S(=O)(=O)c1ccc(Br)cc1 | 22.8 | / | 37.1 | -86.1 | / | 59.1* | 58.1* | 57.6* | 17.9
CCOC(=O)c1c(S(=O)(=O)NCc2cccs2)c(C)n(C)c1C | -0.9 | 14.3 | / | -3.0 | 16.5 | -5.2 | / | / | /
NC(=S)N/N=C/c1ncc(C(F)(F)F)cc1Cl | 91.0* | -15.7 | 74.2 | 60.5 | -6.6 | 52.8 | 65.2* | 28.1* | 44.0*
COc1ccc(C(=O)NNC(=S)NC(=O)/C=C/c2cccs2)cc1 | 58.1 | 13.6 | 1.4 | 29.8 | -6.5 | 0.2 | / | / | /
COc1ccccc1NC(=O)Cn1nnc(-c2ccccc2NS(=O)(=O)c2ccccc2)n1 | 67.5 | -27.3 | / | 0.5 | -3.0 | 23.4 | / | / | /
O=C(C1CC1)N1CCN(c2ccc([N+](=O)[O-])cc2)CC1 | 14.7 | 4.0 | -32.1 | 3.1 | 0.1 | 53.0 | 22.7 | 11.4 | 1.1
CC1CCC2(CC1)SCC(=O)N2c1ccccc1 (stereo not drawn) | 9.0 | 6.3 | -12.1 | 4.8 | -1.4 | 2.8 | / | / | /
c1ccc(-c2csc3nnc(SCc4ccc5c(c4)OCO5)n23)cc1 | 23.8 | -7.6 | -33.6 | 15.8 | 0.4 | 52.1 | 10.0 | 5.8 | 4.8
O=C(CNC(=S)N(Cc1ccc(F)cc1)C1CCCCC1)NC1CC1 | 24.5 | -8.0 | / | 19.8 | -5.4 | 59.3* | 19.7 | 2.5 | 0.2
CCn1nnnc1SCC(=O)Nc1sc(C)c(C)c1C#N | 17.3 | 8.8 | / | 7.4 | 7.4 | 5.8 | / | / | /
Cc1ccc(/C=C2\SC(=S)N(CCC(=O)NNC(=O)c3ccc(O)cc3)C2=O)cc1 | -10.0 | 14.7 | / | -1.3 | 9.2 | -0.8 | / | / | /
Cc1nn(C)c(C)c1/C=C/C(=O)O | 16.3 | -11.5 | -24.3 | 14.3 | 6.6 | -2.2 | / | / | /
Cc1c(F)cccc1NS(=O)(=O)c1ccc2c(c1)n(C)c(=O)c(=O)n2C | 3.2 | 11.0 | / | 3.5 | -1.5 | 52.7 | 6.8 | 9.5 | -21.5
CC1CCCC(NC(=O)COC(=O)CCc2ccccc2)C1C (stereo not drawn) | -3.8 | 15.0 | -2.0 | -10.0 | 8.4 | -5.6 | / | / | /
CC(C)(C)c1ccc2c(c1)OC(C(=O)N/N=C\c1ccc[nH]1)CO2 (stereo not drawn) | ? | -16.6 | / | 5.2 | 6.1 | 89.6* | 91.5* | 9.1 | -13.7
CCc1[nH]nc2c1C(c1ccsc1)C(C#N)=C(N)O2 (stereo not drawn) | -11.2 | 34.6 | -6.0 | 6.3 | -7.7 | -80.1 | / | / | /
CC(C)c1ccc(C(O)c2cnc(C(C)C)n2C)cc1 (stereo not drawn) | -12.5 | -57.7 | -26.4 | -19.8 | -24.4 | 94.9* | 10.3 | 2.1 | -70.5
Cc1nn(C)c(C)c1/C=C/C(=O)c1ccc(Cl)cc1Cl | 84.1 | -17.6 | -24.9 | -15.8 | 37.3 | 63.8* | 63.2* | 22.8 | -5.2
SMILES | Shn3 inh set2 | 697 NFkB inh | H9c2 TAG inh | aSyn 5UTR inh | Jurkat NFkB inh | Gli-Sufu block | Gli antag conf | Gli cytotox | Wnt3a counter
Cc1ccc(C(=O)c2coc3c2C(=O)C(=O)c2ccccc2-3)cc1 | -34.2 | -58.4 | / | -90.1 | -61.2 | -32.0 | / | / | /
Cn1c(=O)c2c(nc(NCc3ccc4c(c3)OCO4)n2Cc2ccc(F)cc2)n(C)c1=O | 79.2 | -12.5 | / | 10.4 | 5.6 | 53.5 | 43.8 | 26.8* | 6.5
Cc1ccc(S(=O)(=O)NCCC2=CCCCC2)cc1C(N)=O | 73.1 | -25.6 | / | 0.9 | 18.5 | 58.3* | 47.3* | 18.6 | 18.6
CC1(C(=O)NS(=O)(=O)c2ccc(Cl)s2)CCN1C(=O)Cc1ccccc1Cl (stereo not drawn) | -6.2 | / | -8.6 | / | / | / | / | / | /
COc1cccc(CSc2ccc(S(=O)(=O)N3CCOCC3)cc2C(=O)NCC2CCCO2)c1OC (stereo not drawn) | -11.3 | 4.5 | 3.6 | -1.1 | -16.2 | 32.8 | / | / | /
O=S(=O)(c1ccc2ccccc2c1)N1CCN(C(=S)Nc2ccc(F)c(Cl)c2)CC1 | 33.0 | 5.4 | / | 15.5 | 5.6 | 98.8* | 15.0 | 4.3 | -3.9
CCN1CCN(Cc2ccc(NC(=O)c3ccc(C)c(NC(=O)c4ccc5n[nH]nc5c4)c3)cc2C(F)(F)F)CC1 | -12.4 | 1.4 | 20.9 | 5.3 | -12.8 | 2.4 | / | / | /
CCOc1ccc(OCc2ccc(C(=O)NC(C)(C)C)o2)cc1 | 11.3 | -126.8 | -21.3 | -70.3 | -5.8 | 52.5 | 12.8 | 11.8 | -20.1
COc1nc(NCCC2=CCCCC2)nc(OC)n1 | 1.8 | -3.6 | 3.2 | 3.1 | 5.5 | 98.7* | 17.9 | 2.6 | -20.4
Nc1ccc(C(=O)N/N=C\c2ccc(OC(=O)c3ccccc3Cl)cc2)cc1 | -0.2 | 4.0 | / | -11.8 | -3.8 | -4.3 | / | / | /
CC(NCC(O)COc1ccc(Br)cc1)c1ccccc1 (stereo not drawn) | 11.2 | 7.1 | / | 16.1 | 1.4 | 58.4* | 14.3 | 1.6 | -36.8
Cc1cc(C(=O)OCC(=O)Nc2cc(S(=O)(=O)N(C)C)ccc2C)c(C)o1 | / | 16.8 | / | -15.1 | 4.5 | / | / | / | /
CCCC(=O)Nc1cc(C)c(NC(=O)c2ccccn2)cn1 | -25.2 | 9.3 | 12.2 | -30.4 | 2.5 | 59.5* | 6.1 | 4.9 | -50.8
CC1CCN(C(=O)COC(=O)C(C)N2C(=O)c3ccccc3C2=O)CC1 (stereo not drawn) | -5.8 | 10.5 | 6.5 | / | 9.8 | 1.7 | / | / | /
COC(=O)c1ccccc1NS(=O)(=O)c1c(C)noc1C | -16.4 | 6.6 | -6.2 | 33.3 | 1.8 | 4.3 | / | / | /
O=C(CSCc1ccc(Cl)cc1)N/N=C/c1ccccc1 | 18.4 | -22.4 | -5.0 | 16.7 | 6.2 | 50.5 | 7.6 | 15.2 | -2.7
O=C(NC(Nc1nc2ccc([N+](=O)[O-])cc2s1)(C(F)(F)F)C(F)(F)F)c1cccnc1 | 83.3 | -17.6 | -8.6 | ? | 13.3 | 84.2* | 87.0* | 35.5* | 81.3*
O=C(NCC(c1ccco1)N1CCCC1)c1sc2ccccc2c1Cl (stereo not drawn) | -14.8 | -10.2 | / | 4.8 | -10.9 | 51.3 | 15.7 | 11.1 | -81.1
O=C(O)c1ccc2c(=O)n3c(nc2c1)/C(=C/c1ccc(F)cc1)CC3 | -29.1 | -15.0 | / | -73.4 | 13.4 | 7.1 | / | / | /
